For experiment [1], the system named is NCBI gene 24521. Nature of the experiment: NVS_IC_rKATPCh: NovaScreen (NVS) Ion Channel Assay for rat Potassium Channel, ATP-Sensitive (KATPCh) (AID 2283319). In a few lines: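 Rat cortical membranes; radioligand binding at ATP-sensitive K channel site, filter-based scintillation counting 2 h after dosing. Single-point duplicate screen at 25 uM, hits rerun in concentration-response up to 50 uM; loss of signal versus DMSO.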

For experiment [2], the target named is human Serotonin, 5-Hydroxytryptamine Receptor 3 (5HT3), HTR3A (gene 3359) (UniProt P46098). Nature of the experiment: NVS_LGIC_h5HT3: NovaScreen (NVS) Ligand-Gated Ion Channel Assay for human Serotonin, 5-Hydroxytryptamine Receptor 3 (5HT3) (AID 2283325). In a few lines: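 Radioligand displacement binding to human 5-HT3 from HEK293 membranes, read by filter-based scintillation counting after 1 h. Screen at 25 uM in duplicate; chemicals passing threshold were retested in concentration-response up to 50 uM.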

For experiment [3], the target named is rat Oxytocin Receptor (OXT), Oxtr (gene 25342) (UniProt P70536). Kind of experiment: NVS_GPCR_rOXT: NovaScreen (NVS) G Protein-Coupled Receptor Assay for rat Oxytocin Receptor (OXT) (AID 2283330). Here is the method:
NVS_GPCR_rOXT is a biochemical, single-readout assay that uses extracted gene-proteins from Rat uterine membranes in a tissue-based cell-free assay. Measurements were taken 1 hour after chemical dosing in a 48-well plate.NVS_GPCR_rOXT is one of one assay component(s) measured or calculated from the NVS_GPCR_rOXT assay. It is designed to make measurements of radioligand binding, a form of binding reporter, as detected with scintillation counting signals by Filter-based radiodetection technology.Data from the assay component NVS_GPCR_rOXT was analyzed into 1 assay endpoint. This assay endpoint, NVS_GPCR_rOXT, was analyzed in the positive analysis fitting direction relative to DMSO as the negative control and baseline of activity. […] Furthermore, this assay endpoint can be referred to as a primary readout, because the performed assay has only produced 1 assay endpoint. […]
Binding assays used specific radioligands (tritiated, iodinated) with non-radioactive competitive displacement ligands in agonist or antagonist protocols (as indicated) and various reference compounds and inhibitors to titrate specific binding to receptors and transporters. Most enzyme assays (CYPs, kinases, phosphatases, proteases, HDACs) used recombinant protein and specific substrates (fluorescence mostly, some colorimetric and radioactive) and inhibitors, followed by a biochemical separation of substrate and product. […]

The nature of experiment [4]: NVS_IC_rCaDHPRCh_L: NovaScreen (NVS) Ion Channel Assay for rat Calcium Channel, Type L, Dihydropyridine Site (CaDHPRCh_L) (AID 2283320). Here is the method: NVS_IC_rCaDHPRCh_L is a biochemical, single-readout assay that uses extracted gene-proteins from Rat cortical membranes in a tissue-based cell-free assay. Measurements were taken 1 hour after chemical dosing in a 48-well plate.NVS_IC_rCaDHPRCh_L is one of one assay component(s) measured or calculated from the NVS_IC_rCaDHPRCh_L assay. It is designed to make measurements of radioligand binding, a form of binding reporter, as detected with scintillation counting signals by Filter-based radiodetection technology.Data from the assay component NVS_IC_rCaDHPRCh_L was analyzed into 1 assay endpoint. This assay endpoint, NVS_IC_rCaDHPRCh_L, was analyzed in the positive analysis fitting direction relative to DMSO as the negative control and baseline of activity. Using a type of binding reporter, loss-of-signal activity can be used to understand changes in the binding as they relate to the gene Cacna1a. Furthermore, this assay endpoint can be referred to as a primary readout, because the performed assay has only produced 1 assay endpoint. To generalize the intended target to other relatable targets, this assay endpoint is annotated to the ion channel intended target family, where the subfamily is calcium channel.
Binding assays used specific radioligands (tritiated, iodinated) with non-radioactive competitive displacement ligands in agonist or antagonist protocols (as indicated) and various reference compounds and inhibitors to titrate specific binding to receptors and transporters. Most enzyme assays (CYPs, kinases, phosphatases, proteases, HDACs) used recombinant protein and specific substrates (fluorescence mostly, some colorimetric and radioactive) and inhibitors, followed by a biochemical separation of substrate and product. All assays for the biochemical HTS were initially run in duplicate at a single concentration (10 uM for CYP450 assays and 25 uM for all others). Assay-chemical combinations meeting a pre-defined threshold (e.g., 30% inhibition and other criteria defined below) were then run in singleton concentration-response format with maximum concentration of 20 uM for CYPs and 50 uM for all others. Each assay was run with positive and negative controls, and concurrent controls on every plate. The follow-up (secondary) screen tested active chemical-pairs in concentration series, as well as a few additional assays not tested in the primary screen, some selected negative inactives, and several cases re-run in the concentration series for confirmatory purposes.

Experiment [5] addresses Sodium channel protein type 1 subunit alpha (Rattus norvegicus) (UniProt P04774). Kind of experiment: NVS_IC_rNaCh_site2: NovaScreen (NVS) Ion Channel Assay for rat Sodium Channel, Site 2 (NaCh) (AID 2283322).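 Further: hit means loss of radioligand binding signal relative to DMSO so AC50 marks displacement.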 In a few lines:
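Membranes: rat forebrain. Format: competitive radioligand displacement, filter separation, scintillation readout, 1 h exposure. Primary screen in duplicate at 25 uM; actives retested in concentration series.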

The target of experiment [6] is rat Thyrotropin Releasing Hormone Receptor (TRH), Trhr (gene 25570) (UniProt Q01717). Kind of experiment: NVS_GPCR_rTRH: NovaScreen (NVS) G Protein-Coupled Receptor Assay for rat Thyrotropin Releasing Hormone Receptor (TRH) (AID 2283329).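 Further: hit means lower bound tracer signal versus DMSO baseline.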 In a few lines:
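Competitive radioligand binding on rat forebrain membrane preparations, with filtration and scintillation readout after 4 h. Primary testing in duplicate at 25 uM; actives confirmed in concentration-response. DMSO defined baseline.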

For experiment [7], the target named is human Peripheral-type Benzodiazepine Receptor (PBR), TSPO (gene 706) (UniProt P30536). Nature of the experiment: NVS_MP_hPBR: NovaScreen (NVS) Membrane Protein Assay for human Peripheral-type Benzodiazepine Receptor (PBR) (AID 2283331).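 Further: hits reduce radioligand binding relative to DMSO baseline.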 In a few lines: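 Radioligand displacement on human colonic cell membranes, 1 h incubation; bound radioactivity by filtration and scintillation counting. Primary screen in duplicate at 25 uM single concentration, actives followed up in concentration series; loss of binding versus DMSO.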

In experiment [8] the target is rat Glutamate, AMPA Site (AMPA), Gria1 (gene 50592) (UniProt P19490). Kind of experiment: NVS_LGIC_rAMPA: NovaScreen (NVS) Ligand-Gated Ion Channel Assay for rat Glutamate, AMPA Site (AMPA) (AID 2283324). In a few lines: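 Rat forebrain membranes; radioligand binding read 1 h after dosing by filtration and scintillation counting. Duplicate single-point screen at 25 uM, then concentration-response to 50 uM for threshold hits (e.g. 30% inhibition); loss of signal vs DMSO.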

The target of experiment [9] is rat Glutamate, NMDA Agonist Site (GluNMDA), Grin1 (gene 24408) (UniProt P35439). Kind of experiment: NVS_LGIC_rGluNMDA_Agonist: NovaScreen (NVS) Ligand-Gated Ion Channel Assay for rat Glutamate, NMDA Agonist Site (GluNMDA) (AID 2283327). In a few lines:
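Rat forebrain membranes, radioligand binding in the agonist-site protocol; 1 h after dosing; filter-based scintillation counting. Single-concentration duplicate screen at 25 uM, then concentration-response up to 50 uM for actives; gain-of-signal vs DMSO.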

Each structure is given as a SMILES string. Results filed as inconclusive are left out. Active and inactive are the calls of the source. How the source made its calls: active means hit-call score of the fitted dose curve at least 0.9, where 1 is the maximum; inconclusive means response in the unintended direction; inactive means score below 0.9.

Sequence of human Peripheral-type Benzodiazepine Receptor (PBR), TSPO (gene 706) (P30536 whole entry, looked up): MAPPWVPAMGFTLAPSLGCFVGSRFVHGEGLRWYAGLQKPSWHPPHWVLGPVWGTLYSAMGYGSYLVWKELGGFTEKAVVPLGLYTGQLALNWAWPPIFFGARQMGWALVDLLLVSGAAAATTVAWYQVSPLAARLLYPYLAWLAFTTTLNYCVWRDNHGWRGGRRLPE
Sequence of rat Thyrotropin Releasing Hormone Receptor (TRH), Trhr (gene 25570) (Q01717 whole entry, looked up): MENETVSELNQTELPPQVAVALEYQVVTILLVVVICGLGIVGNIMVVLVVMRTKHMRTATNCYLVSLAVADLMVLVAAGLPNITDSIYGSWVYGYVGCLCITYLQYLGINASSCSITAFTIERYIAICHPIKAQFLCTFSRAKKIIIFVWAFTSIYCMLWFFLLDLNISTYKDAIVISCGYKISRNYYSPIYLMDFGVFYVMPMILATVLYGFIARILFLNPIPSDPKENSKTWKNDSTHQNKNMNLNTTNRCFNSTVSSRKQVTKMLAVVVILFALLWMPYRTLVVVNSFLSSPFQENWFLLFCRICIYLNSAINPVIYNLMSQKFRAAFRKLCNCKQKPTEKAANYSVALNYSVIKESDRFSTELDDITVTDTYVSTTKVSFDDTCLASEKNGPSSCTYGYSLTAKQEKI
Sequence of rat Oxytocin Receptor (OXT), Oxtr (gene 25342) (P70536 whole entry, looked up): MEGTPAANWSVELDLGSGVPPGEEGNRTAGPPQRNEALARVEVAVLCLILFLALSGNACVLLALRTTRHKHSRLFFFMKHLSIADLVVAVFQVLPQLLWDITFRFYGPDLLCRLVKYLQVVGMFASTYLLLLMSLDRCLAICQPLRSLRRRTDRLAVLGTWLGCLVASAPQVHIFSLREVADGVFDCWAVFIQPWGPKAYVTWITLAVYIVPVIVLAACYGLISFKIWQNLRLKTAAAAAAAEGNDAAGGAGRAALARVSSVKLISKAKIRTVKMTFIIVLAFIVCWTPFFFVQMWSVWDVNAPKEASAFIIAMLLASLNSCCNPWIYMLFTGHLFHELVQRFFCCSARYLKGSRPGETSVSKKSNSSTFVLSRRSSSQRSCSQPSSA
Sequence of rat Glutamate, AMPA Site (AMPA), Gria1 (gene 50592) (P19490 whole entry, looked up): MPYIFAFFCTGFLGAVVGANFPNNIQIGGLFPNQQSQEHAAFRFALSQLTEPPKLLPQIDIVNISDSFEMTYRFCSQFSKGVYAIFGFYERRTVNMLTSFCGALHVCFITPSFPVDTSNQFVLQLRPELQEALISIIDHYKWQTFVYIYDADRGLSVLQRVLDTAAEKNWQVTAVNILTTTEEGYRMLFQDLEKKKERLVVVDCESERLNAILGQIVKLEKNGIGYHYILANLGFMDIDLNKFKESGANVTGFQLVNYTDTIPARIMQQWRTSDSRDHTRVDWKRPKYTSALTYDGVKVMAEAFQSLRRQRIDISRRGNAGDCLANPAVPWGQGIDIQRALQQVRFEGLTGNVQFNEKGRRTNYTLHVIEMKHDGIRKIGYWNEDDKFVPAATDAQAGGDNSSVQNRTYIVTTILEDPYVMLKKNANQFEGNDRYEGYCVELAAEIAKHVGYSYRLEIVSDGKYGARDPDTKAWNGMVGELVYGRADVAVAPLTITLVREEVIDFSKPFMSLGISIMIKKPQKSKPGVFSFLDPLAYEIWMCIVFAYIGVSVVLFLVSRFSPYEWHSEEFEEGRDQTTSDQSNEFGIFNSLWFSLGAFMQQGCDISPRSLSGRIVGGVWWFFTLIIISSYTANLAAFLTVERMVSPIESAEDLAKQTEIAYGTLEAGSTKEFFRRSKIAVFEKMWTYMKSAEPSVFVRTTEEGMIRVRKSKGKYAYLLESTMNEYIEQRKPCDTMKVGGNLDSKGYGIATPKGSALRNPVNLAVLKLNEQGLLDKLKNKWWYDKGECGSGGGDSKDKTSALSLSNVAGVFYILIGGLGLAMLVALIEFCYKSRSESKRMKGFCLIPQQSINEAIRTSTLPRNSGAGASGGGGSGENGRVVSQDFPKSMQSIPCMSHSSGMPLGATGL
Sequence of human Serotonin, 5-Hydroxytryptamine Receptor 3 (5HT3), HTR3A (gene 3359) (P46098 whole entry, looked up): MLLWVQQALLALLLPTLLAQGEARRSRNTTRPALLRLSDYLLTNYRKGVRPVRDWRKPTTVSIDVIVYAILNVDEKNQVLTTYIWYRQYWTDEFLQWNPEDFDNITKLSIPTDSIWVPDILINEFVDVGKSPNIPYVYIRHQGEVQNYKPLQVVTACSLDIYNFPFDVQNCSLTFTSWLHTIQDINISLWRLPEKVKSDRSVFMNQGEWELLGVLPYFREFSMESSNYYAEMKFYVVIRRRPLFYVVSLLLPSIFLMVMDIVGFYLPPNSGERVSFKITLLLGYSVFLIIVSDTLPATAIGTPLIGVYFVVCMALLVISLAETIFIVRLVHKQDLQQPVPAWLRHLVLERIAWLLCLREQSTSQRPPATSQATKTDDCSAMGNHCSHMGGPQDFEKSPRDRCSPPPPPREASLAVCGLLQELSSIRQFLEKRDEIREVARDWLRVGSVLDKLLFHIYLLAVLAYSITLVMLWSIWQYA

With `CSc1nnc(C(C)(C)C)c(=O)n1N`, the call in experiment [1], in [2] and in experiment [3] was inactive.
Regarding `C[Si](Cn1cncn1)(c1ccc(F)cc1)c1ccc(F)cc1`, the AC50 is 25.7 µM (active) in [4], 18.1 µM (active) in experiment [5] and 25 µM (active) in experiment [7]. Further, the call in experiment [6] was inactive.
As to `CSc1nc(NC(C)C)nc(NC(C)C)n1`, the AC50 in [5] was 11.9 µM (active).
In the case of `COc1ccc(C(=CC(=O)N2CCOCC2)c2ccc(Cl)cc2)cc1OC`, the molecule was called inactive in experiment [1], in experiment [4] and in experiment [7].
As for `CON=C(C(=O)OC)c1ccccc1CON=C(C)c1cccc(C(F)(F)F)c1`, the call in [8] and in experiment [6] was inactive. In addition, the concentration at half-maximal activity (AC50) in experiment [7] was 1.06 µM (active).
`CCOP(=S)(OCC)Oc1ccc([N+](=O)[O-])cc1`: the outcome in [7] was inactive.
`CCc1cnc(C2=NC(C)(C(C)C)C(=O)N2)c(C(=O)O)c1` (stereo not drawn): the molecule was called inactive in experiment [6].
`C#CC(C)(C)NC(=O)c1cc(Cl)cc(Cl)c1`: the molecule was classed as inactive in experiment [6]. The concentration at half-maximal activity (AC50) in experiment [7] was 1.47 µM (active).
`CCCSP(=O)(OCC)SCCC`: the concentration at half-maximal activity (AC50) in [7] is 17.7 µM (active).
`CCc1cccc(C)c1N(C(=O)CCl)C(C)COC` (stereo not drawn): the half-maximal activity concentration (AC50) in [7] was 9.23 µM (active).
Regarding `CCOP(=O)(OCC)Oc1cc(C)nc(C(C)C)n1`, the result in experiment [7] was inactive.
As for `CCOP(=S)(OCC)Oc1cc(C)nc(C(C)C)n1`, the call in experiment [7] was inactive.
In the case of `CCOP(=S)(OCC)SCCSCC`, the molecule was classed as inactive in experiment [7].
With `CCc1cccc(CC)c1N(COC)C(=O)CCl`, the result in [9] was inactive. The AC50 in [7] was 11.1 µM (active).
For the molecule `CC(C)[C@H](C(=O)O[C@H](C#N)c1cccc(Oc2ccccc2)c1)c1ccc(Cl)cc1`, the molecule was called inactive in [7].
For `CC(COc1ccc(Oc2ccccc2)cc1)Oc1ccccn1` (stereo not drawn), the molecule was called inactive in experiment [7].
As to `C=C(C)[C@H]1Cc2c(ccc3c2O[C@@H]2COc4cc(OC)c(OC)cc4[C@@H]2C3=O)O1`, the result in experiment [7] was inactive.
As to `CCCCN(CC)c1c([N+](=O)[O-])cc(C(F)(F)F)cc1[N+](=O)[O-]`, the molecule was classed as inactive in experiment [7].
For `CNC(=O)ON=C(C)SC`, in [7], the molecule was called inactive.
Regarding `CCCCSP(=O)(SCCCC)SCCCC`, the concentration at half-maximal activity (AC50) in [7] was 17.9 µM (active).
As for `CCOC(=O)CC(SP(=O)(OC)OC)C(=O)OCC` (stereo not drawn), the outcome in [6] and in experiment [7] was inactive.
Regarding `CC1(C(=O)Nc2ccc(O)c(Cl)c2Cl)CCCCC1`, the half-maximal activity concentration (AC50) in [7] was 1.78 µM (active).
For `CCCSP(=O)(OCC)Oc1ccc(Br)cc1Cl` (stereo not drawn), the AC50 in [7] was 3.16 µM (active).
Turning to `CCC(=NOC/C=C/Cl)C1=C(O)CC(C2CCOCC2)CC1=O` (stereo not drawn), the result in experiment [7] was inactive.
For `CNc1cnn(-c2cccc(C(F)(F)F)c2)c(=O)c1Cl`, the molecule was classed as inactive in [3]. Besides, the half-maximal activity concentration (AC50) in [7] was 5.75 µM (active).
On to `CCOP(=S)(OCC)Oc1ccc2c(C)c(Cl)c(=O)oc2c1`, for which, in [7], the half-maximal activity concentration (AC50) is 3.86 µM (active).
Regarding `COP(=O)(NC(C)=O)SC` (stereo not drawn), the outcome in experiment [7] was inactive.
Regarding `CCOP(=S)(Oc1cnc(C(C)(C)C)nc1)OC(C)C` (stereo not drawn), in experiment [7], the outcome was inactive.
With `CCC(CC)Nc1c([N+](=O)[O-])cc(C)c(C)c1[N+](=O)[O-]`, the molecule was classed as inactive in experiment [6] and in experiment [7].

Values taken from PubChem BioAssay (EPA / NIEHS).
